Publication PMC10726135, “HNF4α isoforms regulate the circadian balance between carbohydrate and lipid metabolism in the liver”
In all, about 18,000 sequences were measured (“log2 normalized intensity”: median about 0.36, highest 2% from about 7.3 on). The sample holds the highest values, similar sequences and a random draw of the others, so the mix is not that of the screen.

Each sequence was assayed against T1, HNF4alpha8 (COS-7 nuclear extract) (Homo sapiens, UniProt P41235-5 1-452) (assay: protein-binding microarray; COS-7 nuclear extract on double-stranded Agilent 4x180k PBM; binding buffer, salt, pH and temperature not given in the material; high values mean tight binding). Details: chain copies: 2; label: 3' end of strand 1 on the slide; dsDNA, one strand shown.
T1 sequence: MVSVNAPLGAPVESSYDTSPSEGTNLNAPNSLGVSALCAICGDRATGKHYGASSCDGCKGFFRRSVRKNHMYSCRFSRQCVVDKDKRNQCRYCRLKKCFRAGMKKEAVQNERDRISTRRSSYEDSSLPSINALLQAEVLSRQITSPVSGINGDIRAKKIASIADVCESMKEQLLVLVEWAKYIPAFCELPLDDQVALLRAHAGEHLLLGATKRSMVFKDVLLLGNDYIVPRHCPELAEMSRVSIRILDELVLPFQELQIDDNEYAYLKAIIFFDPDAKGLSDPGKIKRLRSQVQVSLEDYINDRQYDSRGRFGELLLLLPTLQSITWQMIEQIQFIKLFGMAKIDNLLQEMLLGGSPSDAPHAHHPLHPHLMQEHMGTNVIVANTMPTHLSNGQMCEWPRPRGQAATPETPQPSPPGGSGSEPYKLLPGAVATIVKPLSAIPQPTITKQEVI
Method in brief: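 COS-7 cells were transiently transfected by CaPO4 with an expression vector for a human HNF4α isoform, and nuclear extracts were prepared from them. The extracts were applied to a custom Agilent SurePrint G3 4x180k array of double-stranded ~60-nt oligonucleotides, with ~44,000 test sequences spotted in quadruplicate. An Agilent G2565CA scanner imaged bound HNF4α at 2-µm resolution. Binding signal is the background-corrected, normalized gProcessedSignal from Agilent software.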

Sequence | binding signal [log2 normalized intensity]
AGCAATACATTGAACTTTGAACACCTCTTCGCCTAGGGAGATTAGAGTATCGGTCGA | 6.54
AACACTATCTTCTTTCAGTGTTGACCTTTGGCCTAGGGAGATTAGAGTATCGGTCGA | 7.46
CTTCCCAGCTGCTGGTCAAAGGGCATTACTGCCTAGGGAGATTAGAGTATCGGTCGA | 5.83
TATTAGGCAAAAGAGATAGCGAGAAGGCAGGCCTAGGGAGATTAGAGTATCGGTCGA | -0.999
TCACTGTAACCTTTGCCCCCCAAGTTGAAGGCCTAGGGAGATTAGAGTATCGGTCGA | 7.68
TTCCCTACCCCCTGGGAGTAACCTGCTTGTGCCTAGGGAGATTAGAGTATCGGTCGA | 2.25
CTTTGGCCAAGGGCAGTGTTTGCCCAGCTTGCCTAGGGAGATTAGAGTATCGGTCGA | 0.731
CCGCGGCGGGCCCTCGACCTTTGCCCTCCAGCCTAGGGAGATTAGAGTATCGGTCGA | 9.76
GCTAAAAGTTGAATTCTTGACTTTGGACTTGCCTAGGGAGATTAGAGTATCGGTCGA | 6.55
TGACTGGAGCAGAGCGATCAAAGGTCACAGGCCTAGGGAGATTAGAGTATCGGTCGA | 7.44
CAAATGAATAATCCCCTCCTGGACTTTGGTGCCTAGGGAGATTAGAGTATCGGTCGA | 5.55
ATAGCAAAAGTGACCTTTGCTCCAGTTCCCGCCTAGGGAGATTAGAGTATCGGTCGA | 8.52
GTCATAATTTGATCCAGTGTGCAAATGTGTGCCTAGGGAGATTAGAGTATCGGTCGA | 2.05
CTGTGGTCATTAATTAACTTGTGTTCAGAGGCCTAGGGAGATTAGAGTATCGGTCGA | 1.07
GTCTCTCAGGCACAGCTCGACCTTTGACCTGCCTAGGGAGATTAGAGTATCGGTCGA | 10
AGCCCTTATATCCACATGGGTCCAAAGTTCGCCTAGGGAGATTAGAGTATCGGTCGA | 9.47
GTGGTCCTAAAATTGACCTTTGATCACTCAGCCTAGGGAGATTAGAGTATCGGTCGA | 10.2
TGAGACTTTGGACTTTTGAACTAAGGCTGGGCCTAGGGAGATTAGAGTATCGGTCGA | 5.5
CACACTGCAGCAAAACTTTAGGACTTTGAAGCCTAGGGAGATTAGAGTATCGGTCGA | 4.12
GTGTCAACATGGACTTTGTTGTTTGCCTCTGCCTAGGGAGATTAGAGTATCGGTCGA | 4.08
AGATAGCATTCCAAGAGAGCAAAGTGCTTTGCCTAGGGAGATTAGAGTATCGGTCGA | 1.21
GAGATGAGGCTCAGACCTGACCTTTGGATTGCCTAGGGAGATTAGAGTATCGGTCGA | 8.85

Sequence | binding signal [log2 normalized intensity]
CTGAGAAGATGAAAGACGAAAGGGACTTTGGCCTAGGGAGATTAGAGTATCGGTCGA | 2.82
GATGTTGGGAGGAGTGGACTTTGATCTCAGGCCTAGGGAGATTAGAGTATCGGTCGA | 9.38
TTACAGTGTGAATCTCCAACAAGGCAGGAGGCCTAGGGAGATTAGAGTATCGGTCGA | -0.531
CTGGCTTTCATTCCACTGACTTGCAACCTTGCCTAGGGAGATTAGAGTATCGGTCGA | 1.09
TTTTTTTTTTGAGATGGAATCTTGCCCTGTGCCTAGGGAGATTAGAGTATCGGTCGA | 3.54
AAAAAAAAAAATTACTGACCCTTGCACTGTGCCTAGGGAGATTAGAGTATCGGTCGA | 5.45
AGCAGCATAAAGGACTTTCAACCCTGTGATGCCTAGGGAGATTAGAGTATCGGTCGA | 3.89
TGTTTGTTTTGAGATAGGGTCTTGCTTTGTGCCTAGGGAGATTAGAGTATCGGTCGA | 1.3
ATATGAAAGAGCCATGGACTGCTGACCTTTGCCTAGGGAGATTAGAGTATCGGTCGA | 7.13
GGACTTTGGCCCTCAGCCCAATGTGGTAGGGCCTAGGGAGATTAGAGTATCGGTCGA | 6.09
TAGACTTTGGACCTGGCCTGCGGGGTCAGGGCCTAGGGAGATTAGAGTATCGGTCGA | 6.35
TATGCTCTCTCTCCACCTGGAGGGACTTTGGCCTAGGGAGATTAGAGTATCGGTCGA | 3.06
GTTCAATGCTTCAGTGAGCCTTGACCTTCAGCCTAGGGAGATTAGAGTATCGGTCGA | 4.83
TGATTACCCTTATCTTATCTCCTGCTAAATGCCTAGGGAGATTAGAGTATCGGTCGA | -0.759
GATATTTAACCTTTGATCTGTAAGCTCTCTGCCTAGGGAGATTAGAGTATCGGTCGA | 5.39
GAGACTTTGGACTTTGGACTTGGGACTTTCGCCTAGGGAGATTAGAGTATCGGTCGA | 9.81
CCCCAAAAACTTGGACTCTATAGCCTATGCGCCTAGGGAGATTAGAGTATCGGTCGA | 2.66
ATGCTTCAAATATTTGGATAATGTGCCCTTGCCTAGGGAGATTAGAGTATCGGTCGA | 3.92
GTTTTACAAACACAATGGAAGGCTGTATGTGCCTAGGGAGATTAGAGTATCGGTCGA | 0.119
TGTCACACTGGCCTTTGCCCTCGCTGGCGGGCCTAGGGAGATTAGAGTATCGGTCGA | 5.25
AATACTTGCCTAAGGTCAATGTCCTTTTTCGCCTAGGGAGATTAGAGTATCGGTCGA | 4.53
TCAGGCCATTTCACCTTTGCCCTGTCAGTCGCCTAGGGAGATTAGAGTATCGGTCGA | 6.79

Sequence | binding signal [log2 normalized intensity]
GTCCCTGGCCCCGGGGCGGGGGCGGGCTGGGCCTAGGGAGATTAGAGTATCGGTCGA | -0.21
GTGGCTACCTGTGCAGATATTTAACCTTTGGCCTAGGGAGATTAGAGTATCGGTCGA | 4.61
GAGACCCATTTTGGACTTTGACCTCCAAAAGCCTAGGGAGATTAGAGTATCGGTCGA | 11.3
AAGGACAAAGGTCATGTTTTCAAACAATGAGCCTAGGGAGATTAGAGTATCGGTCGA | 5.49
AGGATGTGTGCTCGAGGTGGACTTTCCCCCGCCTAGGGAGATTAGAGTATCGGTCGA | 6.75
CTGTGCAAGCCCCTGACCAAGGGTCATGCTGCCTAGGGAGATTAGAGTATCGGTCGA | 3.96
CTTTGAAATGTCCTGAGTGATTGTAGTGTCGCCTAGGGAGATTAGAGTATCGGTCGA | 1.86
GACATAAATCACATTGTTAGCATAGCCTATGCCTAGGGAGATTAGAGTATCGGTCGA | -0.813
AGTAACCTGACCCCCAGTGGAATGTGCCCTGCCTAGGGAGATTAGAGTATCGGTCGA | 4.61
TCTCTGGGTCAAAGGTCATCGCACCGGCAGGCCTAGGGAGATTAGAGTATCGGTCGA | 7.54
ATTAGCTTCTGTTCAGGAGTTGTCTGTCCAGCCTAGGGAGATTAGAGTATCGGTCGA | 1.39
CCACTCTTTTTTAGACTTTGACCTCCATATGCCTAGGGAGATTAGAGTATCGGTCGA | 8.93
CAGAGGCTTCCTCTTTGGTGCAAAGGTCAGGCCTAGGGAGATTAGAGTATCGGTCGA | 7.47
AGTAGGCACTATTATCCCCCTATCCCAAGAGCCTAGGGAGATTAGAGTATCGGTCGA | 4.72
AGCAGATGGCCAGCCTTTGGACTTTGAACTGCCTAGGGAGATTAGAGTATCGGTCGA | 11.2
TGTCCCTCCTGACCTTTGGACTTGATAGAGGCCTAGGGAGATTAGAGTATCGGTCGA | 9.7
GGCAGGCTTCGAAAAATGGGTCTGGGATGTGCCTAGGGAGATTAGAGTATCGGTCGA | 0.36
GGATCGGAACCCCACCCCCACGCCCCCCAGGCCTAGGGAGATTAGAGTATCGGTCGA | 7.03
GGGCTTTTGTCACATTCCAGACTTTGTACAGCCTAGGGAGATTAGAGTATCGGTCGA | 5.85
TTGGACTTTGTACATTCCAAATACGATAATGCCTAGGGAGATTAGAGTATCGGTCGA | 5.9
CCTCTGAAAACTTTTACTGGGAAGAGATAAGCCTAGGGAGATTAGAGTATCGGTCGA | -0.817
TTCAGCCGCTTTGAGGTCAATGGTAGAAAAGCCTAGGGAGATTAGAGTATCGGTCGA | 1.85

Sequence | binding signal [log2 normalized intensity]
CTCCACTTGGGTATCAGATAGTCCAATGTCGCCTAGGGAGATTAGAGTATCGGTCGA | 2.52
TATGACCTTTGCTTTTCAAGATTTTACCTAGCCTAGGGAGATTAGAGTATCGGTCGA | 2.72
CAAGAATGCAAAGCCCTGGCTGACCTTTAGGCCTAGGGAGATTAGAGTATCGGTCGA | 5.88
CTGCGTAACTTACAGTGCACTTTGACCGCTGCCTAGGGAGATTAGAGTATCGGTCGA | 7.74
GTTACCTTGGGGTCAAAGTACATCCCCTAAGCCTAGGGAGATTAGAGTATCGGTCGA | 7.38
CGCCGGGCGCCGCTCTGAGTGACCTTTCACGCCTAGGGAGATTAGAGTATCGGTCGA | 5.71
CTTATCAGCAGCTGGGGTGACTGATTGGAGGCCTAGGGAGATTAGAGTATCGGTCGA | 0.845
ACCTTTGACCTGGTACTATGACCTTTCACCGCCTAGGGAGATTAGAGTATCGGTCGA | 7.83
TCTTCTCAGTGTTTTGGGTCCTACAGAACCGCCTAGGGAGATTAGAGTATCGGTCGA | 0.643
ATCTCAGCTCACTGTAACCTTTGCCCCCCTGCCTAGGGAGATTAGAGTATCGGTCGA | 9.22
GTTGGTTTCTGGGATTTGTACAAGTGATTGGCCTAGGGAGATTAGAGTATCGGTCGA | 1.63
AGATACTGAATCTCCCAGTGCTTTGATCTTGCCTAGGGAGATTAGAGTATCGGTCGA | 1.39
TCCTTTTATCTTACATGCCTTATCTGGTTCGCCTAGGGAGATTAGAGTATCGGTCGA | 1.64
GGAATGTCTGACCAACCTGTCCAAAGGTCAGCCTAGGGAGATTAGAGTATCGGTCGA | 8.5
TGAGGGGACAAAGTTCGTGGAAAGTGGAAGGCCTAGGGAGATTAGAGTATCGGTCGA | 3.11
CCTATGGTATGTATGGAATGTCACTTTCTGGCCTAGGGAGATTAGAGTATCGGTCGA | 1.79
GGATATTTGATCAAAGGTCAGCTCTCCTTTGCCTAGGGAGATTAGAGTATCGGTCGA | 5.11
TACTGGTTGAATGGACGGACAGGTAACGTAGCCTAGGGAGATTAGAGTATCGGTCGA | 0.899
TGCTAAGTGCCATGTAATCAAACTGAACTTGCCTAGGGAGATTAGAGTATCGGTCGA | 2.1
